Among the data in PubChem BioAssay (EPA / NIEHS) are outcome and AC50 values, retold here.

“And” between values parts separate entries of the source, which are not always exact repeats. Equal entries are not always repeated. More than one record can exist for a structure, and the calls need not agree. The source made the active and inactive calls. The calls were made as follows: active = hit-call score of the fitted dose curve at least 0.9, where 1 is the maximum; inactive = score below 0.9.

This assay in a line: ATG_TA_CIS: Attagene CIS-FACTORIAL HepG2 Assay for human TA Basal Promoter (AID 2282964). The following applies: HepG2 Attagene CIS-factorial TA basal promoter reporter; actives raise or lower the signal. The procedure: ATG_CIS is a cell-based, multiplexed-readout assay that uses HepG2, a human liver cell line, with measurements taken at 24 hours after chemical dosing in a 24-well plate.ATG_TA_CIS is one of 52 assay component(s) measured or calculated from the ATG_CIS assay. It is designed to make measurements of mRNA induction, a form of inducible reporter, as detected with fluorescence intensity signals by Reverse transcription polymerase chain reaction (RT-PCR) and Capillary electrophoresis technology.Data from the assay component ATG_TA_CIS was analyzed into 1 assay endpoint. This assay endpoint, ATG_TA_CIS, was analyzed with bidirectional fitting relative to DMSO as the negative control and baseline of activity. Using a type of inducible reporter, measures of mRNA for gain or loss-of-signal activity can be used to understand the background control at the transcription factor-level as they relate to the gene . Furthermore, this assay endpoint can be referred to as a secondary readout, because this assay has produced multiple assay endpoints where this one serves a background control function. To generalize the intended target to other relatable targets, this assay endpoint is annotated to the background measurement intended target family, where the subfamily is internal marker.
Human liver HepG2 cells are transiently transfected with multiple reporter transcription units (MRTUs) in 6-well plates using FuGene 6 reagent (Roche; 3 ml FuGene/1 mg DNA). The MRTU constructs are regulated by a cis-regulating element (promoter). […] A major difference between the CIS and TRANS system is that in CIS activities of endogenous TFs are measured, whereas the TRANS assay evaluates changes in activities of exogenous, chimeric NR-Gal4 proteins. […] At the end of 24 hour incubation, total RNA was isolated using TriZol reagent (Invitrogen). The isolated RNA is then reverse-transcribed using oligo(dT) primer and Mo-MLV reverse transcriptase (Invitrogen) with DNAse I (Ambion) treatment for 30 min. The one-tenth of the produced cDNA was amplified by PCR using Taq DNA polymerase (Invitrogen) and two reporter sequence-specific primers. The PCR products were fluorescently labeled by primer extension with 6-arboxyfluorescein (6-FAM) 5'-labeled reporter sequence-specific primer (2 min at 95 C, 20 s at 68 C and 10 min at 72 C) and these products were digested with 5U of HpaI (New England Biolabs) for 2h at 37 C. The fragments were purified using Qiaquick PCR columns (Qiagen), analyzed on an ABI 3130xL genetic analyzer (Applied Biosystems) with peak positions identified by using a set of X-rhodamine (ROX)-labeled MapMarker1000 molecular weight standards (BioVentures). The raw capillary electrophoresis data was processed using Attagraph software (Attagene).
One may read the AC50 as the midpoint of the concentration-response curve, whichever way the signal moves. As to `CCCCNC(=O)OCC#CI`, the molecule was classed as inactive and the AC50 was 27.7 µM (active).
Turning to `CCc1nn(C)c(C(=O)NCc2ccc(C(C)(C)C)cc2)c1Cl`, the outcome was inactive.
On the same count and under the same terms, in the case of `OC(c1ccc(Cl)cc1)(c1cncnc1)c1ccccc1Cl` (stereo unspecified) it was “inactive”; in that of `Fc1ccc(Oc2ccnc3cc(Cl)cc(Cl)c23)cc1`, “inactive”; in that of `CCOC(=O)C(Cl)Cc1cc(-n2nc(C)n(C(F)F)c2=O)c(F)cc1Cl` (stereo unspecified), “inactive”.
On the same count and under the same terms, under `CCCCNC(=O)n1c(NC(=O)OC)nc2ccccc21` stands “inactive”.
In the case of `CCNc1nc(Cl)nc(NCC)n1`, the call was inactive.
Still for that read-out and setting: in the case of `CC1COC(Cn2cncn2)(c2ccc(Oc3ccc(Cl)cc3)cc2Cl)O1` (stereo unspecified) it was “inactive”; in that of `CON(C)C(=O)Nc1ccc(Cl)c(Cl)c1`, “inactive”.
Consider `C=CCC1=C(C)C(OC(=O)C2C(C=C(C)C)C2(C)C)CC1=O` (stereo unspecified), for which the result was inactive; the AC50 is 30.9 µM (active) and 52.5 µM (active) and 74.7 µM (active).
As for `CC1=C(C(=O)Nc2ccccc2)SCCO1`, the molecule was classed as inactive.
As for `CC(C)Oc1cc(-n2nc(C(C)(C)C)oc2=O)c(Cl)cc1Cl`, the result was inactive.
The same measure, in the same setting: in the case of `COc1nc(C)nc(NC(=O)NS(=O)(=O)c2ccccc2CCC(F)(F)F)n1` it was “inactive”; in that of `O=C(Nc1ccccc1)Nc1ccnc(Cl)c1`, “inactive”; in that of `COC(=O)N(OC)c1ccccc1COc1ccn(-c2ccc(Cl)cc2)n1`, “inactive”.
On to `COc1cnc(OC)n2nc(NS(=O)(=O)c3c(OCC(F)F)cccc3C(F)(F)F)nc12`, for which the outcome was inactive.
For the molecule `CCCCOC(=O)c1ccccc1C(=O)OCCCC`, the AC50 was 39.8 µM (active) and the outcome was inactive.
For the molecule `O=C(O)COc1nc(Cl)c(Cl)cc1Cl`, the molecule was classed as inactive.
The same measure, in the same setting: in the case of `CCCN(CCC)c1c([N+](=O)[O-])cc(S(N)(=O)=O)cc1[N+](=O)[O-]` it was “inactive”; in that of `CCON=C(CC)C1=C(O)CC(c2c(C)cc(C)cc2C)CC1=O` (stereo unspecified), “inactive”.
Regarding `O=C(O)c1nc(Cl)ccc1Cl`, the result was inactive.
Same read-out and setting: in the case of `CCOc1cc(Oc2ccc(C(F)(F)F)cc2Cl)ccc1[N+](=O)[O-]` it was “inactive”; in that of `COc1nc(C)nc(NC(=O)NS(=O)(=O)c2ccccc2Cl)n1`, “inactive”; in that of `COP(=S)(OC)Oc1nc(Cl)c(Cl)cc1Cl`, “inactive”.
On the same count and under the same terms, under `C#CCOS(=O)OC1CCCCC1Oc1ccc(C(C)(C)C)cc1` (stereo unspecified) stands “inactive”.
With `CO/C=C(/C(=O)OC)c1ccccc1Oc1cc(Oc2ccccc2C#N)ncn1`, the outcome was inactive.
Still for that read-out and setting: in the case of `C=CC1(C)OC(=O)N(c2cc(Cl)cc(Cl)c2)C1=O` (stereo unspecified) it was “inactive”.
Still for that read-out and setting: under `COP(N)(=O)SC` (stereo unspecified) stands “inactive”.
The same measure, in the same setting: under `N#Cc1cc(Br)c(O)c(Br)c1` stands “inactive”; under `CNC(=S)S`, “inactive”; under `CS/C(C)=N/OC(=O)N(C)SN(C)C(=O)O/N=C(\C)SC`, “inactive”.
In the case of `COC(=O)C(C)Oc1ccc(Oc2ccc(Cl)cc2Cl)cc1` (stereo unspecified), the result was inactive.
On the same count and under the same terms, under `COc1ccc(C(c2ccc(OC)cc2)C(Cl)(Cl)Cl)cc1` stands “inactive”; under `CCCCC(CC)COC(=O)c1ccccc1C(=O)OCC(CC)CCCC` (stereo unspecified), “inactive”; under `C=CCC1=C(C)[C@@H](OC(=O)[C@@H]2[C@@H](C=C(C)C)C2(C)C)CC1=O`, “inactive”.
The same measure, in the same setting: in the case of `N#Cc1nn(-c2c(Cl)cc(C(F)(F)F)cc2Cl)c(N)c1S(=O)C(F)(F)F` (stereo unspecified) it was “inactive”.
On to `CCCC1COC(Cn2cncn2)(c2ccc(Cl)cc2Cl)O1` (stereo unspecified), for which the result was inactive and the AC50 is 50 µM (active).
